Hits are enriched below; roughly 2.4% of the tested compounds scored in any of these assays.
Caspase-1 inhib: qHTS Assay for Allosteric/Competitive Inhibitors of Caspase-1. P29466. Caspase-1 enzyme, Ac-WEHD-AFC fluorogenic rate. Potency, µM (highest dose often 57.5 µM), inactives show at the highest dose activity change, negative = inhibition, usual class: inhibitors. hit rate 0.03% among 75,000;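 further: plate controls were vehicle for no effect and no substrate for full effect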
ALOX15 inhib: qHTS Assay for Inhibitors of 15-hLO (15-human lipoxygenase) | hit rate 1.4% among 74,000 | Polyunsaturated fatty acid lipoxygenase ALOX15 (Homo sapiens), P16050 | purified 15hLO-1, xylenol orange hydroperoxide absorbance | Potency, µM (titrated, usually from 57.1 µM), without a hit: at the top dose activity change, negative = inhibition, actives largely listed as inhibitors; further: on the % scale 0 is the no-effect control and ±100 the full control effect; nearly all actives have a fitted effect of over 55% in size
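Hydroperoxide formed from arachidonic acid (50 uM) by purified human 15hLO-1 (40 nM) oxidizes ferrous iron, and the ferric-xylenol orange complex is read at 573 versus 405 nm. Compounds were preincubated 15 min; reaction ran 6 min at room temperature.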
Hsp90 Hop PPI: qHTS Assay for Disrupters of an Hsp90 Co-Chaperone Interaction | Hsp90 C-terminal peptide / TPR2A (Hop) interaction, human | AlphaScreen TPR2A-His6 binding biotin-Hsp90 C-terminal peptide | Potency, µM (highest dose often 57 µM), for the others: top-dose activity change, negative = inhibition | hit rate 0.44% among 71,000 | AID 595, 2007; active means well fitted curve in either direction with a large enough effect; inconclusive means small, poorly fitted or top-dose-only effect, or another doubt; further: on the % scale 0 is the no-effect control and ±100 the full control effect
ALOX15B inhib: qHTS Assay for Inhibitors of 15-hLO-2 (15-human lipoxygenase 2) | Polyunsaturated fatty acid lipoxygenase ALOX15B (Homo sapiens), O15296 | purified 15hLO-2, xylenol orange hydroperoxide absorbance | Potency, µM (top dose mostly 57.1 µM), inactives show at the highest dose activity change, negative = inhibition, most hits filed as inhibitors | hit rate 0.56% among 110,000; further: on the % scale 0 is the no-effect control and ±100 the full control effect; nearly all actives have a fitted effect of over 60% in size
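Purified human 15hLO-2 (50 nM) preincubated 15 min with compound, then 45 uM arachidonic acid for 90 min at RT in 25 mM Hepes pH 7.5, 0.01% Triton X-100. Hydroperoxide detected by Fe-xylenol orange; 573/405 nm absorbance ratio.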
Tau filament bind: qHTS Assay for Tau Filament Binding; Microtubule-associated protein tau (Homo sapiens), P10636; recombinant tau filaments, thioflavin S fluorescence, 15 h; filaments grown with octadecylsulfate alongside compound; Potency, µM (series often up to 57.1 µM), for inactives: at the top dose activity change, negative = inhibition; hit rate 2% among 71,000; AID 596, 2007;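 further: on the % scale 0 is the no-effect control and ±100 the full control effect; actives lower thioflavin S fluorescence by blocking filaments or displacing dye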
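Tau 2 uM in ThS buffer dispensed; compound added; 60 uM ODS added (finals 1 uM tau, 30 uM ODS); 15 h 37 C; fluor ex450/em510.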
Caspase-7 inhib: qHTS Assay for Allosteric/Competitive Inhibitors of Caspase-7. AID 889, 2007. P55210. hit rate 0.02% among 75,000. recombinant caspase-7, Ac-DEVD-AFC fluorescence rate. Potency, µM (highest dose often 57.5 µM), inactives show at the top dose activity change, negative = inhibition, usual class: inhibitors; active means well fitted inhibition curve with a large enough effect in the main read-out, with a control signal flat, not every such curve was filed as active; inconclusive means small, poorly fitted or top-dose-only effect, or a change in a side signal; further: % of control where 0% means no effect
* = called active by the depositor; ? = inconclusive; / = not tested or not shown; ! = not active in a repeat; [ ] = dose if it differs, or a comment. Unless noted, the call rests on the fitted dose curve; in most records, active means well fitted curve in the direction sought with a large enough effect; inconclusive means small, poorly fitted or top-dose-only effect, or another doubt; inactive means no such curve, though single readings can be large; an effect the other way counts as inactive or inconclusive. Potency means the concentration at half of the fitted maximal effect.

SMILES	Caspase-1 inhib	ALOX15 inhib	Hsp90 Hop PPI	ALOX15B inhib	Tau filament bind	Caspase-7 inhib
Cc1ccc(C2C(C#N)=C(N)SC(N)=C2C#N)c(C)c1	-8%	?	2%	13µM*	259%	-9%
Cc1ccc(Cn2c(=S)[nH]c3ccc(N4CCOCC4)cc3c2=O)o1	/	16µM*	?	-13%	14%	?
O=C(NC1(O)C(=O)c2ccccc2C1=O)c1ccccc1	-4%	-18%	-24%	25µM*	-8%	0%
COc1ccc(C(=O)N2CCSC2=S)cc1OC	0%	3%	-4%	-1%	5%	0%
NC(=O)CSc1nnc(-c2cc3ccccc3o2)n1Cc1ccccc1	-1%	4%	-7%	-13%	224%	1%
CC(C)c1ccc(O)c(O)c(=O)c1 (tested in a mixture with another compound)	1%[11.5 µM]	-15%[11.4 µM]	-11%[11 µM]	4µM*	-9%[11.4 µM]	-4%[11.5 µM]
Oc1c(C(Nc2ccccn2)c2ccccn2)ccc2cccnc12 (stereo not drawn)	-2%	28%	3.2µM*	13%	-18%	1%
O=C1C2C3C=CC(CO)(O3)C2C(=O)N1c1ccc(-c2ccccc2)cc1 (stereo not drawn)	-2%	-11%	-6%	0.4µM*	31%	0%
Cc1cc(-c2cccs2)c2c(n1)sc1c(=O)[nH]c(=O)[nH]c12	1%	-4%	-3%	-2%	-16%	-2%
O=C(Cn1c(-c2ccccc2)noc1=O)Nc1ccc(N2CCCCCC2)cc1	-1%	?	?	-13%	13µM*	-2%
CCCN(CCC)c1nc(NC2CCN(C(=O)OCC)CC2)nc(OC)n1	-2%	32µM*	-8%	57%	-20%	1%
CCCCC(=O)NC1=NC(=O)C(C)(C)S1	1%	0%	-13%	-2%	-3%	0%
COc1ccc2[nH]cc(CCNc3nc(-c4ccccc4OC)nc4ccccc34)c2c1	1%	?	-20%	10%	2.5µM*	-1%
Cc1cc(C(=O)CSCCCn2c(=O)[nH]c3ccccc32)c(C)n1C	-3%	32µM*	-7%	?	2%	-1%
O=C(Nc1ccc(Cl)cc1)c1ccncc1	0%	-5%	?	7%	-2%	-2%
c1ccc(-c2nn3c(Cn4nnc5ccccc54)nnc3s2)cc1	-2%	?	-1%	-18%	-6%	-2%
O[C@H](CN1CCN(c2cccc(Cl)c2)CC1)C(c1ccccc1)c1ccccc1	-1%	?	9%	18%	40µM*!	-2%
O=c1c2c3nc4ccccc4nc3n(-c3cccc(F)c3)c2ncn1Cc1ccc2c(c1)OCO2	-5%	-5%	-3%	4%	3.2µM*	-6%
O=C1c2c(O)ccc([N+](=O)[O-])c2C(=O)c2c([N+](=O)[O-])ccc(O)c21	-7%	-7%	?	-2%	0.2µM*	-3%
CS(=O)(=O)N1CCC2(CC1)CN(C(=O)Nc1cccc(C#N)c1)C2	-2%	-10%	-4%	-10%	1%	-1%
O=C(Oc1ccc2c(c1)OCO2)c1cc2c(s1)CCC2	-4%	20µM*	15%	-18%	-30%	-13%
COc1ccccc1CNc1ccnc(-c2ccc3c(c2)OCO3)n1	-3%	13µM*	0%	-10%	2%	0%
COC(=O)CSC1=NS(=O)(=O)c2ccccc21	0%	6%	-1%	?	15%	0%
Cc1ccc(NC(=O)Nc2cccs2)cc1	-2%	25µM*	/	-6%	/	-10%
CCc1nnc(NC(=O)CSc2nnc(-c3ccoc3C)n2-c2cccc(C)c2)s1	0%	-2%	0%	5%	10%	1%
SMILES	Caspase-1 inhib	ALOX15 inhib	Hsp90 Hop PPI	ALOX15B inhib	Tau filament bind	Caspase-7 inhib
O=C1c2cccc(O)c2C(=O)c2c(O)cccc21	3%	?	-23%	-11%	56%	-7%
O=C1c2ccccc2C(=O)c2c1ccc(O)c2O	-1%	10µM*	/	?	/	-26%
CCCCN(C(=O)c1ccc(Cl)cc1)C1CC2CCC(C1)N2C (stereo not drawn)	-1%	0%	-2%[2.3 µM]	/	16µM*	1%
Cc1onc(-c2ccccc2Cl)c1C(=O)Nc1ccc(-n2nncc2-c2ccco2)cc1	-2%	-9%	-12%	-11%	?	0%
CC(C)c1nc(=S)c2ccccc2[nH]1	-1%	-16%	-3%	-2%	-6%	-1%
O=C(COc1ncnc2ccc(Br)cc12)Nc1ccc(N2CCOCC2)cc1	-2%	-10%	-8%	1%	-16%	1%
CCn1c(=N)c(C(=O)NC)cc2c(=O)n3cccc(C)c3nc21	/	-25%	?	-10%	14%	?
O=C(NC(=S)Nc1ccccc1N1CCCCC1)c1ccc(-c2cccc([N+](=O)[O-])c2)o1	/	/	/	25µM*	/	/
CCCn1c(C)nc2c(NCCN(C)C)nc(C)nc21	2%	25µM*	-3%	23%	1%	-1%
CC(=O)n1cc(C2C(=O)CCCC2=O)c2ccccc21	1%	5%	-1%	-10%	9%	-1%
CCc1ccc(NC(=O)Nc2cccs2)cc1	-5%	25µM*	-14%	-27%	25µM*	-11%
CCOc1ccc(S(=O)(=O)Nc2cccc(C(=O)N3CCN(c4ccc(OC)cc4)CC3)c2)cc1	-4%	?	-14%	-1%	-16%	-4%
CCN(CC)c1ccc(C=C2C(=O)OC(C)(C(C)(C)C)OC2=O)cc1 (stereo not drawn)	/	/	/	2%	/	/
COC(=O)c1c(C)oc2ccc(N(C(=O)c3ccncc3)S(=O)(=O)c3ccccc3)cc12	/	/	/	-5%	/	/
CCOC(=O)c1nn(-c2ccc(C)c(C)c2)c(=O)c2c(N)scc12	/	/	/	-21%	/	/
Cc1cccc(CSc2nncc(=O)[nH]2)c1	-1%	15%	1%	-3%	1%	0%
CCOC(=O)c1sc(NC(=O)CSc2n[nH]c(-c3ccc(Cl)cc3Cl)n2)c(C#N)c1C	/	/	/	-30%	/	/
O=C(OCC1OC(OC(=O)c2cc(O)c(O)c(OC(=O)c3cc(O)c(O)c(O)c3)c2)[C@@H](OC(=O)c2cc(O)c(O)c(OC(=O)c3cc(O)c(O)c(O)c3)c2)C(OC(=O)c2cc(O)c(O)c(OC(=O)c3cc(O)c(O)c(O)c3)c2)C1OC(=O)c1cc(O)c(O)c(OC(=O)c2cc(O)c(O)c(O)c2)c1)c1cc(O)c(O)c(OC(=O)c2cc(O)c(O)c(O)c2)c1 (stereo partly drawn)	?	0.5µM*	/	1.6µM*	/	?
CC(=O)Nc1ccc(NC(=O)c2ccco2)cc1	-1%	1%	-3%	2%	-2%	-2%
